# The campaign covered roughly 52,000 compounds. About 4,300 (8.3%) were called active. No stated cut-off is given here; in the data, active means survival mostly below about 52% (no sharp cut-off); inactive means mostly above about 56%. What follows is part of a selection rich in actives, with near analogues and random picks from the rest.
# Test system: DeltatarO mutant
# Experiment: growth inhibition of S. aureus wild type versus tarO mutant, primary screen, teichoic acid synthesis inhibitors, RN4220, OD600 (AID 463173)
# Settings: OD600, 18 h, stronger effect = lower value, screened at 18.75 µg/mL (by protocol)
row,SMILES,survival
1,CCN1CCC(N(Cc2ccc(F)cc2)C(=O)Nc2cc(Cl)ccc2C(=O)OC)CC1,85% (inactive)
2,CCn1nnc2cc(C(=O)Nc3ccc(C)c(Cl)c3)ccc21,54% (inactive)
3,COc1cccc(NC(=O)CN(CCc2ccccc2)S(=O)(=O)c2ccc(Cl)cc2)c1,52% (inactive)
4,CC(=O)c1ccc(NC(=O)CSc2ccc(-c3cccs3)nn2)cc1,126% (inactive)
5,O=C(Nc1ccccc1[N+](=O)[O-])c1csnn1,73% (inactive)
6,Cc1cccc(Nc2nnc(-c3ccc(C)c(S(=O)(=O)NCC4CCCO4)c3)c3ccccc23)c1 (centres undefined),82% (inactive)
7,Cc1ccc(OCC(=O)NCC(=O)OCc2cc(=O)n3nc(C)sc3n2)cc1,90% (inactive)
8,N#CC(C#N)=Cc1cn(CCCOc2ccccc2Cl)c2ccccc12,76% (inactive)
9,CCCOc1ccc(C2c3c(-c4ccccc4O)n[nH]c3C(=O)N2Cc2cccnc2)cc1 (centres undefined),3% (active)
10,CCOc1ccc(-n2c(=O)c3c(C)c(C)sc3n(Cc3c(F)cccc3Cl)c2=O)cc1,96% (inactive)
11,COc1ccc(OC)c(NC(=O)c2c(NCc3ccc(C)o3)sc3c2CCC(C)C3)c1 (centres undefined),52% (active)
12,CCS(=O)(=O)N1CCN(Cc2ccccc2)CC1,72% (inactive)
13,Cc1ccc(CSc2nc3ccsc3c(=O)n2CCC(C)C)cc1,-5% (active)
14,Cc1ccc2c(=O)cc(C(=O)Nc3nc4ccc(Cl)cc4s3)oc2c1,25% (active)
15,Cc1ccccc1Cn1ccn(-c2ccc(F)c(F)c2)c(=O)c1=O,76% (inactive)
16,CCOc1ccccc1CNC(=O)C1CCN(C2=NS(=O)(=O)C(c3ccc(C)c(C)c3)=C2C)CC1,84% (inactive)
17,Cc1cccc(OCCCCn2c(C3CC(=O)N(c4ccccc4Cl)C3)nc3ccccc32)c1 (centres undefined),10% (active)
18,Cc1ccc(C)c(N2CCN(C(=O)Cn3cnc4nc5c(cc4c3=O)CCCC5)CC2)c1,87% (inactive)
19,Cc1nc(Oc2ccccc2C)c2oc3ccccc3c2n1,101% (inactive)
20,COc1ccc(NC(=O)CC2C(=O)N(c3ccc(C)cc3)C(=O)N2CCc2ccccc2)cc1 (centres undefined),62% (inactive)
21,CC(C)NC(=O)c1ccc(Cn2c(=O)c3cccn3c3cccnc32)cc1,44% (active)
22,O=C(CSc1nc2nccnc2c(=O)n1CCc1c[nH]c2ccccc12)Nc1ccccc1,73% (inactive)
23,CCSc1nc2ccccc2c(OCc2ccccc2Cl)c1C(=O)OC,64% (inactive)

row,SMILES,survival
1,CCOCN(C(=O)Cn1c(C)nc2ccccc21)c1c(C)cccc1CC,125% (inactive)
2,Cc1nc2cc(-c3cccc(F)c3)nn2c(C)c1CCC(=O)Nc1ccccc1C(N)=O,61% (inactive)
3,O=C(NCCc1csc(-c2cccc(F)c2)n1)c1ccco1,94% (inactive)
4,COc1ccc(-c2cc3nc(N)cc(=O)n3[nH]2)cc1,148% (inactive)
5,COc1ccccc1-c1cc(C(F)(F)F)nc(S(=O)(=O)CCCC(=O)Nc2cc(Br)ccc2O)n1,45% (active)
6,COc1ccc(-c2nc3sc(CCNC(=O)Cc4ccc(F)cc4)c(C)n3n2)cc1,94% (inactive)
7,COc1cccc(NC(=O)Cn2nc(N3CCN(c4ccccc4)CC3)ccc2=O)c1,77% (inactive)
8,Cc1ccc(CNC(=O)C2CCN(C(=O)N3CC(C)Oc4ccc(Cl)cc43)CC2)cc1 (centres undefined),57% (inactive)
9,CCOc1ccc(NC(=O)c2oc3ccccc3c2NC(=O)c2c(F)cccc2F)cc1,91% (inactive)
10,COc1ccc(N2CCN(C(=O)c3cc4c(s3)-c3ccccc3OC4)CC2)cc1,114% (inactive)
11,O=C1CC(CSc2nnnn2-c2ccccc2)=NN1,101% (inactive)
12,Cc1ccc(Cl)cc1NC(=O)C(C)n1nnc2sc3c(c2c1=O)CCCC3 (centres undefined),69% (inactive)
13,CC(C)NC(=O)N1[C@H](c2cccs2)[C@@H](C)C(=O)[C@@H](C)[C@@H]1c1cccs1,51% (inactive)
14,O=C(O)/C=C/C(=O)Nc1ccc(-c2nc3ccccc3o2)cc1,74% (inactive)
15,CCOc1ccc(CNC(=O)c2ccc3[nH]c(C)c(C)c3c2)cc1OC,67% (inactive)
16,CCOc1ccccc1NC(=O)c1ccc2c(Cl)c3c(nc2c1)CCCC3,35% (active)
17,COc1ccccc1CCNC(=O)C(C)Sc1nc(-c2ccccc2)cc(C(F)(F)F)n1 (centres undefined),65% (inactive)
18,CCOC(=O)c1sc(NC(=O)c2cc(CC)on2)c(C(=O)OCC)c1C,54% (inactive)
19,COc1cccc(CNC(=O)Cn2cc3c(n2)-c2c(oc(C(=O)N4CCCC4)c2C)CC3)c1,76% (inactive)
20,CCc1ccc(NC(=O)c2ccc(CNS(=O)(=O)c3ccc4c(c3)C(C)(C)C(=O)N4C)cc2)cc1,64% (inactive)
21,CN(C)c1ccc(-c2cc(-c3ccccc3)c(C#N)c(N)n2)cc1,105% (inactive)
22,Cc1cc(C)c(/C=C/c2onc(C)c2S(=O)(=O)N2CCC(C(=O)NCc3ccco3)CC2)c(C)c1,90% (inactive)
23,O=C(Cn1nc(-c2ccccc2)c2c(c1=O)CCCC2)Nc1ccc(F)c(Cl)c1,23% (active)

row,SMILES,survival
1,Cc1cccc(NC(=O)c2cc3c(=O)n(Cc4ccco4)ccc3nc2C)c1,87% (inactive)
2,Cc1ccccc1Cn1c(=O)n(CCc2ccccc2)c(=O)c2c(C)c(C)sc21,-6% (active)
3,Cc1ccc(NC2=CC(c3ccccc3F)N(c3ccc(C)cc3)C2=O)cc1 (centres undefined),49% (inactive)
4,Cc1cn(C)c(CC(=O)NCc2cccc(Cl)c2)c1C(=O)O,20% (active)
5,Cc1ccc2nc(Nc3cccc(Cl)c3C)c(-n3nc(C)cc3C)nc2c1,123% (inactive)
6,O=C(CSC1=NC(=O)C(c2ccccc2)C(=O)N1)Nc1nncs1 (centres undefined),70% (inactive)
7,Oc1c(C(c2ccccc2)N2CCCC2)sc2nc(-c3ccco3)nn12 (centres undefined),0% (active)
8,CCc1cccc(C)c1NC(=O)C1CCN(S(=O)(=O)Cc2ccccc2)CC1,84% (inactive)
9,O=C(CSc1nc(=O)n(Cc2ccncc2)c2c1CCC2)Nc1ccc(F)cc1F,78% (inactive)
10,Cc1ccc(CNC(=O)CN2C(=O)CCn3nc(-c4ccccc4)cc32)cc1,72% (inactive)
11,CCN1CCN(C(=O)c2ccc(S(=O)(=O)N(CC)CC)cc2)CC1,85% (inactive)
12,CCOC(=O)c1ccccc1NC(=O)CN1C(=O)CC(c2ccco2)Sc2ccccc21 (centres undefined),72% (inactive)
13,Cc1cccc(N2CCN(C(c3nnnn3C3CCCC3)C(C)C)CC2)c1C (centres undefined),79% (inactive)
14,Cc1ccc2nc(Cl)c3cc(C(=O)N4CCCCC4C)sc3c2c1 (centres undefined),23% (active)
15,Cc1cc(NCCN(C)C)n2nc(C)c(-c3ccccc3)c2n1,93% (inactive)
16,Cc1ccc(OC(=O)c2cc(-c3ccccc3)nc3ccc(C)cc23)cc1,49% (active)
17,CCOC(=O)c1ccc(NC(=O)c2cc3c(n(-c4ccc(C)cc4)c2=O)CC(C)(C)CC3=O)cc1,153% (inactive)
18,COc1ccc(C(=O)Oc2c(Sc3ccc(Cl)cc3)c(C)nn2C(C)(C)C)cc1OC,56% (inactive)
19,Cc1ccc(-c2cc(C(F)(F)F)n3nc(C(=O)Nc4sc5c(c4C#N)CCC(C)C5)cc3n2)cc1 (centres undefined),95% (inactive)
20,CCS(=O)(=O)NCC(c1ccco1)N1CCN(c2ccc(OC)cc2)CC1 (centres undefined),91% (inactive)
21,CCOC(=O)c1cc(OC(=O)c2ccc(Cl)cc2)n(-c2ccccc2)n1,85% (active)
22,Cc1ccc2c(=O)cc(C(=O)Nc3ccc(S(=O)(=O)N4CCCCCC4)cc3)oc2c1,106% (inactive)
23,O=C(CN1c2ccccc2S(=O)(=O)c2ccccc21)Nc1ccccc1Cl,57% (inactive)

row,SMILES,survival
1,COc1ccc(C2CC(=O)c3c([nH]c(C(=O)OCCOc4ccccc4)c3C)C2)cc1OC (centres undefined),99% (inactive)
2,Cn1nc(CC(=O)Nc2ccc(N3CCN(C(=O)OC(C)(C)C)CC3)cc2)c2ccccc2c1=O,84% (inactive)
3,CN(Cc1ccccc1)C(=O)CSc1c2c(nc3ccc(Cl)cc13)CCCC2,0% (active)
4,CN1C(C(=O)c2ccccc2)=C(OC(=O)c2ccc(Br)cc2)c2ccccc2S1(=O)=O,123% (inactive)
5,CCOC(=O)c1c(C)oc2nc(C)nc(Nc3cccc(OC)c3)c12,78% (inactive)
6,CC(C)(C)OC(=O)N/N=C/c1cccc(O)c1,79% (inactive)
7,COc1cc(CNCCSc2nnnn2C)ccc1OCc1ccc(F)cc1,122% (inactive)
8,C=C(C)CSc1nc(-c2ccccc2)cc(-c2ccc(OC)cc2)c1C#N,57% (inactive)
9,O=C(NC12CCC(O)C(SC1)/C2=N/O)c1ccccc1 (centres undefined),98% (inactive)
10,O=C(c1cc2ccccc2oc1=O)N(Cc1cccs1)Cc1cccs1,48% (inactive)
11,O=C(CSc1nccn1Cc1ccccc1)NCc1ccccc1Cl,92% (inactive)
12,Cc1c(Cl)cccc1NC(=O)CCOc1ccccc1,142% (inactive)
13,NS(=O)(=O)c1ccc(NC(=O)C2CCCO2)cc1 (centres undefined),95% (inactive)
14,Clc1ccc(-c2nnn3c2nc(NC2CCCCC2)c2ccccc23)cc1,17% (active)
15,Cc1cccc(C)c1-n1ncc(C(=O)NCCN2CCOCC2)c1C1CCN(C(=O)OC(C)(C)C)CC1,101% (inactive)
16,COc1ccc(-n2c(SCCC(C)C)nc3sc4c(c3c2=O)CC(C(C)C)OC4)cc1 (centres undefined),30% (active)
17,O=C(c1ccc(F)cc1)n1nc(-c2ccc(Cl)cc2)nc1NCc1ccco1,70% (inactive)
18,CCCn1cc(S(=O)(=O)c2cccc(Cl)c2)c(=O)c2cc(F)c(N3CCOCC3)cc21,74% (inactive)
19,COc1ccc(-c2cc(C(F)(F)F)nc(NCCc3ccccc3)n2)cc1OC,63% (inactive)
20,CCC1CN(C(=O)N2CCC(C(=O)NCc3ccc(C)o3)CC2)c2ccccc2O1 (centres undefined),87% (inactive)
